# In the supplement of paper PMC3334620:
# Over roughly 33,000 sequences, “E-score (-0.5 to 0.5)” has its median near -0.01; the highest 2% begin near 0.26. The entries come from a sample that favours the highest values as a whole.
# Biological target: Ste12 (UniProt P13574)
# Experiment: PBM E-score (8-mer binding enrichment) (E-score (-0.5 to 0.5)); higher = stronger / more preferred TF binding
# Conditions: protein concentration: 200 nM; construct: GST-DNA-binding domain
# Outline: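 GST-tagged yeast TFs (full-length or DNA-binding domain) were made by PURExpress in vitro transcription/translation and applied at about 100-200 nM to universal all-10-mer Agilent arrays. The arrays were made double-stranded by primer extension, on fresh or once-stripped slides. Bound protein was detected with fluorescent anti-GST, and scans were normalised with masliner. Each ungapped eight-base word, pooled with its reverse complement, received an E-score (modified Wilcoxon-Mann-Whitney statistic) from the Universal PBM Analysis Suite.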
# Chain of UniProt P13574 (P13574 whole entry): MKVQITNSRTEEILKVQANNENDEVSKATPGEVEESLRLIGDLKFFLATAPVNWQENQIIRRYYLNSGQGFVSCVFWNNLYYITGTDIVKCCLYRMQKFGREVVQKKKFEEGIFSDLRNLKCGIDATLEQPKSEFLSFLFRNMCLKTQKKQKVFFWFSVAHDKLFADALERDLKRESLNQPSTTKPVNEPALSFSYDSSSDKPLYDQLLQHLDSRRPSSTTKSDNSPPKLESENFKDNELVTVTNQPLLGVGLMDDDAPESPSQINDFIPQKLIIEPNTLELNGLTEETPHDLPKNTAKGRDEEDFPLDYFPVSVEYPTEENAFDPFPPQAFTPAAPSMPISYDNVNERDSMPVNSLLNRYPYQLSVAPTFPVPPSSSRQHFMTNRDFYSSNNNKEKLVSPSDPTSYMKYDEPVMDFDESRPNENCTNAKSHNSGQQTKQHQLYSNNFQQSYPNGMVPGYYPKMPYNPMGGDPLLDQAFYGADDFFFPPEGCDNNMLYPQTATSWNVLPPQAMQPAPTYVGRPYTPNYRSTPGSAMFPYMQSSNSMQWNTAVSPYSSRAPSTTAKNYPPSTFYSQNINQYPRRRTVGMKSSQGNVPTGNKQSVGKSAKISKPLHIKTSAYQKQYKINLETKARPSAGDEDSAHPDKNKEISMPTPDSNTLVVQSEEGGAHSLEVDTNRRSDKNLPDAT
row,Sequence,PBM E-score
1,AGGTTTAG,0.0936
2,CAAACCGA,0.0295
3,CCCCGCCA,0.38
4,ACAAGCAA,-0.00365
5,ATAATACA,0.318
6,ACAACATC,-0.0874
7,GCCTCTAC,-0.239
8,CTATTAAA,0.219
9,TCAAAACA,0.209
10,GGTTCAAA,0.195
11,CTAACGAA,0.11
12,ATGGGGTA,-0.0735
13,AGGCTTCG,-0.158
14,CGCCGGCC,-0.00587
15,AAATGATC,-0.0582
16,ACGTAAAG,0.0191
17,CGCTCGAA,-0.0852
18,AAATTTTA,0.132
19,TCATGAGA,0.0861
20,ATCTGAAA,0.364
21,CCTTTTAC,0.178
22,ACATAGCA,-0.115
23,CCCGTCAC,0.0322
24,AAAACGAC,0.0623
25,GTCTGATA,0.16

row,Sequence,PBM E-score
1,CGCCCCAA,0.296
2,CCAAGGGC,-0.139
3,AACAAAGC,0.294
4,AGATGAAC,0.098
5,GGGATAAC,-0.0162
6,AGCCGGCG,0.106
7,TTGTAAAA,0.315
8,CTGTCAGA,0.0092
9,AAGTTGAA,0.134
10,AGTATGGG,-0.0937
11,CTTTCAGA,0.211
12,ACAAAAAA,0.311
13,AAAAGTTC,0.0553
14,AGGTAGAG,-0.0159
15,CCTTTTCA,-0.0167
16,ATCACTAC,-0.117
17,GTATGAAA,0.338
18,ATTTATTC,0.121
19,CGCTCTTC,0.00173
20,GGTTTAAA,0.211
21,CTGTGAAG,0.00467
22,ATTTAGGA,-0.039
23,CTGAAACA,0.495
24,ATGTAACC,0.143
25,GCCCACCA,-0.0497

row,Sequence,PBM E-score
1,GGAAACGA,0.275
2,ACTGCGAT,-0.072
3,AGACCTAG,-0.0522
4,TAAACATA,0.218
5,ATACGTGG,-0.0972
6,GTAAAAAA,0.217
7,AAACGGAG,0.0885
8,GGACAGGA,-0.152
9,TCGTTTCA,0.467
10,CTTGTTGC,0.00409
11,TCGAGCGA,-0.0486
12,CTCGATAC,0.155
13,AAACAAAA,0.225
14,ATATCAAG,0.139
15,ACTATAAA,0.241
16,CAAAACGA,0.272
17,CAGGCAAA,0.0381
18,AGTTTCGC,0.184
19,AAATTTAC,0.197
20,CGTATCAA,0.088
21,AGAACTCA,0.117
22,ACGTAGCG,-0.0127
23,TCACGGAA,0.135
24,AAAGCGAA,0.133
25,GAGACCTA,-0.0109

row,Sequence,PBM E-score
1,AATGTCAT,0.0301
2,CCTTGTGC,-0.0236
3,ATAAACTG,0.302
4,CATTCGAA,0.11
5,AGGCGAGA,-0.195
6,GACATTTA,-0.0124
7,AAGTTTCG,0.175
8,ATCCCCTC,0.303
9,ACTAATAT,0.288
10,AATGATAT,0.113
11,AAAAACCC,0.0736
12,ACTCAAAA,0.165
13,CTTTTACC,0.0888
14,AACAATTG,-0.0846
15,CAGGTTTC,0.361
16,ATAGACTC,-0.133
17,AAAATAAC,0.2
18,CGCGCTAC,0.00148
19,GAAGACTA,-0.0635
20,CGCAATCA,0.0872
21,AAAAAACA,0.331
22,ATATTAAG,0.109
23,CTGAAAGA,0.00814
24,AAAATTAC,0.188
25,AGGGGCGC,0.0204

row,Sequence,PBM E-score
1,CAAAAATC,0.123
2,CAAGACTG,-0.101
3,ATTGGTAC,0.00439
4,AAAATATC,0.147
5,GATTATTA,0.196
6,ATGAAACG,0.484
7,AAAATATG,0.241
8,GCATGATA,0.0794
9,ACAAGCGG,0.106
10,ATAAAACG,0.37
11,ATCCGATG,0.277
12,AAACACCG,0.318
13,CACGTTAC,0.0456
14,AAGGTTCG,-0.185
15,ACGTTACA,0.164
16,ATGACATA,0.222
17,CAGGCGGG,0.0689
18,TCTTTGAA,0.161
19,ATGTTTTA,0.374
20,GACAGAAA,0.168
21,AAATTTTG,0.0681
22,GAAGGCTC,-0.209
23,ACCATACG,-0.0611
24,ATGGGAAG,-0.0232
25,ATGAAACA,0.495

row,Sequence,PBM E-score
1,CAAGTCGC,-0.3
2,CCGCCTCC,-0.123
3,GCAAAGCC,-0.185
4,GCGTTTGA,0.0907
5,AGGTTTCG,0.144
6,GGGTTCAC,-0.0147
7,AGCGACTA,-0.043
8,TAGCGAAA,0.118
9,ATCAAAAT,0.192
10,CCTAATGA,0.13
11,ACTTTAAC,0.162
12,ACTGGTTG,0.0694
13,AAACACGA,0.129
14,GTTTTACA,0.296
15,TTATTAAA,0.321
16,GCTTATCC,0.0792
17,ATTTTTTA,0.331
18,TCACAAAA,0.271
19,TACCTATA,0.106
20,AAGAAAAG,0.302
21,ACCTGCTC,-0.0508
22,AATGAAAT,0.231
23,AATTTATG,0.205
24,TGTGTGAA,0.284
25,CTGTAACA,0.268

row,Sequence,PBM E-score
1,ATAGGATG,0.149
2,CAATACCC,-0.00702
3,AATCTCCA,-0.184
4,GAGAAAAA,0.147
5,CTGAGTCA,0.0791
6,GTTGAAAA,0.206
7,GGCCCCAA,-0.177
8,ACATCTTA,-0.0589
9,GCTGAAGC,-0.0602
10,CAACCTAA,0.0543
11,TCATACCA,-0.0469
12,ATGTTGCG,0.139
13,ATGATGGG,-0.0865
14,ATTTAAAC,0.207
15,CTTGAGGC,-0.184
16,CTTTCATA,0.205
17,CGTGATCA,-0.00817
18,CAGACCCG,0.0234
19,CGGCGAAC,0.0131
20,AAAGTTTC,0.329
21,GCTGAAAC,0.485
22,CAATGATA,0.074
23,TGGTGACA,0.048
24,CACTCCAG,-0.019
25,CTGTTTAA,0.22

row,Sequence,PBM E-score
1,AAAACCGA,0.115
2,GTGCGCAC,0.355
3,ATCCTTTG,0.0895
4,GTAGCCAC,-0.27
5,TGTTCAAA,0.17
6,AAAACGCG,0.285
7,TATCTTCA,0.15
8,GGTGAAAC,0.463
9,ACACCATG,-0.108
10,ACTATGCG,0.0582
11,ATTTCAAC,0.161
12,ACGATGAA,0.274
13,ATAGAAAC,0.189
14,ACAAAATG,0.0682
15,CTAACCAA,0.186
16,ATCCGATC,0.162
17,AAAGGTTC,-0.154
18,GAAATTAA,0.294
19,GCGCCGGA,-0.0097
20,GGCTACCC,-0.285
21,AACAAAAA,0.332
22,AGTATATG,0.143
23,CCCGACGA,0.284
24,GGAACGCC,-0.017
25,CCCGCCGC,0.31

row,Sequence,PBM E-score
1,ATAAAGAC,-0.0448
2,CGCTGGCA,0.00792
3,CTCCTGGA,-0.166
4,CCCGATAG,0.0566
5,CCCGAAAC,0.303
6,CGCCAAAA,0.227
7,CCAATCGA,0.067
8,ACTATAAT,0.274
9,GCTATGAC,0.0507
10,ATAAAAAA,0.248
11,ACCCCTCC,0.229
12,GATAAAAC,0.327
13,TAGCTGGA,-0.0515
14,AAAGCGGC,0.054
15,AGAGCCCC,-0.201
16,CAGGTAAA,0.248
17,ATATCAAA,0.3
18,CGAAACAA,0.349
19,ACAAGGAC,-0.129
